Compound activity as filed in PubChem.
Shown are actives, neighbours in structure and some others; about 8.5% of the full set was active somewhere.
ALDH1A1 inh = qHTS Assay for Inhibitors of Aldehyde Dehydrogenase 1 (ALDH1A1); Aldehyde dehydrogenase 1A1 (Homo sapiens), P00352; Purified ALDH1A1, NADH fluorescence, propionaldehyde substrate; Potency, µM (titrated, usually from 75.3 µM), for inactives: at the top dose activity, negative = inhibition, usual class: inhibitors; hit rate 7.3% among 220,000; active = well fitted inhibition curve with a large enough effect, not every such curve was filed as active; inconclusive = small, poorly fitted or top-dose-only effect, or another doubt; inactive = no such curve, though single readings can be large or run the other way;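 also: potency is read from the fitted curve at half-maximal effect; plate controls were no enzyme wells and a reference inhibitor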
Sfp PPTase inh = qHTS Assay for Inhibitors of Bacillus subtilis Sfp phosphopantetheinyl transferase (PPTase); 4'-phosphopantetheinyl transferase ffp (Bacillus subtilis), Q9F4F7; Biochemical Sfp PPTase activity, qHTS; Potency, µM, for the others: largest response in the series, negative = inhibition, most hits filed as inhibitors; hit rate 3.5% among 310,000; AID 1490, 2009;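 also: the enzyme is Sfp with the accession as filed and its product quenches rhodamine fluorescence; potency is read from the fitted curve at half-maximal effect; 0% = enzyme reaction without inhibitor and -100% = no enzyme wells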
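Step 1, compound plus 15 nM Sfp-PPTase, 15 min, room temperature. Step 2, add rhodamine-CoA (5 uM) and BHQ-2-YbbR (12.5 uM). Step 3, read 525/598 nm fluorescence at 0 and 30 min.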
NPSR antag = qHTS Assay for Antagonists of the Neuropeptide S Receptor: cAMP Signal Transduction; Q6W5P4; hit rate 1% among 220,000; Potency, µM (series often up to 38.3 µM), inactives show at the top dose activity change, negative = inhibition, hits mostly inhibitors; CHO-NPSR cells, cAMP TR-FRET, antagonist mode; AID 1461, 2008; also: potency is read from the fitted curve at half-maximal effect; nearly all actives have a fitted effect of over 50% in size
Target sequence (Q6W5P4 whole entry, looked up): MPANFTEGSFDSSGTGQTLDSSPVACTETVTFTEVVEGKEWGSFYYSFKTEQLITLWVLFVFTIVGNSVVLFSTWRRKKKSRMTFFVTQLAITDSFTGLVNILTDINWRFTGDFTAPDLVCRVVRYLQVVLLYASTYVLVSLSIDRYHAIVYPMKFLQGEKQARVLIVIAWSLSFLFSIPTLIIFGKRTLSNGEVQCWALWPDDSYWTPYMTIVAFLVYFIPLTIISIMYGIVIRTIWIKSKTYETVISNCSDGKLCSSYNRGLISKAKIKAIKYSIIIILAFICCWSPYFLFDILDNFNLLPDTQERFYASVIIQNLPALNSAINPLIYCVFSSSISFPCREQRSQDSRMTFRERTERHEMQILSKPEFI
Coupling enz = qHTS Assay for Inhibitors of Fructose-1,6-bisphosphate Aldolase from Giardia Lamblia: Coupling assay counterscreen; coupling enzyme system counterscreen, AmpLite Red fluorescence; activity change, negative = inhibition, % at 58.2 µM, hits read low; hit rate 0.67% among 290,000; in the data active = activity change below about -30%
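Fluorescence at 525 nm excitation and 598 nm emission measured inhibition of the coupled detection system without aldolase. Compounds (at 57.5 uM final) were preincubated 10 min at room temperature with coupling enzyme reagent before a 20 min substrate/AmpLite Red step.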
GoLoco inh red = qHTS Assay for Inhibitors of RGS12 GoLoco Motif Activity (Red Fluorophore); Potency, µM (series often up to 61.6 µM), without a hit: at the highest dose activity, negative = inhibition, hits mostly inhibitors; hit rate 0.44% among 230,000; Guanine nucleotide-binding protein G(i) subunit alpha-1 (Homo sapiens), P63096; Gai1:RGS12 GoLoco peptide FP, rhodamine, 10 min; active = well fitted inhibition curve with a large enough effect, not every such curve was filed as active; inactive = no such curve, though single readings can be large or run the other way; also: potency is read from the fitted curve at half-maximal effect; nearly all actives have a fitted effect of over 30% in size
JMJD2E inh = qHTS Assay for Inhibitors of Human Jumonji Domain Containing 2E (JMJD2E); Lysine-specific demethylase 4E (Homo sapiens), B2RXH2; JMJD2E catalytic domain, FDH-coupled NADH fluorescence (FDH is formaldehyde dehydrogenase); Potency, µM (titrated, usually from 57.1 µM), for the others: at the top dose activity change, negative = inhibition, hits mostly inhibitors; hit rate 1.6% among 230,000; AID 2147, 2009; active = well fitted inhibition curve with a large enough effect, not every such curve was filed as active; inconclusive = small, poorly fitted or top-dose-only effect, or another doubt; inactive = no such curve, though single readings can be large or run the other way;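 also: potency is read from the fitted curve at half-maximal effect; 0% = wells with enzyme and -100% = buffer wells without enzyme; nearly all actives have a fitted effect of over 50% in size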
Target sequence (B2RXH2 1-337 limits assumed): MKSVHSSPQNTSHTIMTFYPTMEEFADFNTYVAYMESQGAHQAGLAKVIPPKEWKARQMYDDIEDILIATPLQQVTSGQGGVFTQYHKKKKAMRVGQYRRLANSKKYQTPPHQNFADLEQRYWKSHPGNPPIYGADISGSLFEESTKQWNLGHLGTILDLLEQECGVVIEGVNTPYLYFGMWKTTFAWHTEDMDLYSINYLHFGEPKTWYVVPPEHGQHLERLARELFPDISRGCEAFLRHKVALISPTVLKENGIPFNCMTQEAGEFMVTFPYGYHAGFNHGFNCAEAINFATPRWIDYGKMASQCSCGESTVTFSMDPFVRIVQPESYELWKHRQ
Numbers without * were called inactive; ? = inconclusive; . = no result shown; [ ] = another dose, or the depositor's remark. Unless noted, calls follow the shape of the dose curve; as a rule, active = well fitted curve in the direction sought with a large enough effect; inconclusive = small, poorly fitted or top-dose-only effect, or another doubt; inactive = no such curve, though single readings can be large; an effect the other way counts as inactive or inconclusive. Unless noted, % is scaled to controls: 0 for no effect and ±100 for the full control effect.

SMILES	ALDH1A1 inh	Sfp PPTase inh	NPSR antag	Coupling enz	GoLoco inh red	JMJD2E inh
Cc1ccc2c(c1)C(C)(C)[C@]1(C)NC(=O)CCN21	40µM*	?	-20%[46.1 µM]	-17	-123%	?
CCCCNC(=O)CNC(=S)N(Cc1ccc(C)cc1)Cc1ccco1	32µM*	56µM*	-21%	1	24%	-5%
c1ccn2cc(C34CC5CC(CC(C5)C3)C4)nc2c1	?	12%	-43%	0	7%	?
Cc1n(-c2ccccc2)c2ccc(Cl)cc2[n+]1CCO	6%	-9%	-2%	4	-2%	-15%
COc1ccc2c([N+](=O)[O-])c(Cl)[nH]c2c1	?	-12%	15%	-32*	0%	16µM*
CC(=O)c1ccc(NC(=S)Nc2cccc(S(=O)(=O)Nc3c(C)n(C)n(-c4ccccc4)c3=O)c2)cc1	25µM*	22µM*	9%	3	4%	-3%
Cc1cc(NC(CC(C)C)C(=O)O)nc(Cc2ccccc2)n1 (stereo not drawn)	8%	17%	7%[46.1 µM]	1	1%	-1%
COc1cc(NC(=O)c2cc(C)no2)cc(OC)c1OC	.	8%	.	0	.	.
CNc1ccc(OC(F)F)cc1C(=O)c1ccccc1	-15%	-21%	-6%[46.1 µM]	0	-4%	3%
O=C(CN(C(=O)CNS(=O)(=O)c1ccccc1)c1ccc(F)cc1)NCc1ccco1	.	10%	.	-1	.	.
O=C(CSCC(=O)N1CCCCC1)Nc1nc(-c2ccc(Cl)s2)cs1	25µM*	-4%	-5%[46.1 µM]	0	-2%	-8%
Cc1nnc(SCC(=O)N2CCN(C(=O)c3ccco3)CC2)n1-c1ccccc1	28µM*	2%	10%	-1	11%	5%
CCOC(=O)c1c(NC(=O)C(C)Sc2cn(C)c3ccccc23)sc2c1CCC2 (stereo not drawn)	25µM*	?	-27%	-1	9%	0%
O=C(NC1CC2CCC(C1)N2Cc1ccccc1)c1ccccc1Cl (stereo not drawn)	.	12%	.	2	.	.
CC(C)OC(=O)CN1C(=O)C(C)(C)Oc2ccc(C(=O)NC3CC3)cc21	11µM*	2%	8%[46.1 µM]	-8	1%	13%
CC1CCN(C(=S)NC(=O)c2cccc([N+](=O)[O-])c2)CC1	.	11%	.	.	.	.
CCOc1ccc(NC(=O)CN2C(=O)C3CC=CCC3C2=O)cc1 (stereo not drawn)	5%	12%	-5%[46.1 µM]	1	4%	1%
CCN(CC)S(=O)(=O)c1ccc2c(c1)nc(CCC(=O)Nc1ccc3c(c1)OCO3)n2CC	2.8µM*	-1%	2%	0	27%	-7%
COc1ccc(CCNC(=O)CSc2nc3[nH]ncc3c(=O)n2-c2ccccc2Br)cc1OC	22µM*	12%	15%	-1	-9%	7%
Cc1ccccc1CN1CCC(n2nccc2NC(=O)c2ccc3c(c2)OCO3)CC1	.	-5%	.	.	.	.
COc1cccc(N2CCN(S(=O)(=O)c3cc4c(cc3Cl)NC(=O)CO4)CC2)c1	.	11%	.	-2	.	.
CN1C(=O)OC2(C)CCc3ccccc3C12C (stereo not drawn)	32µM*	7%	1%[46.1 µM]	-4	.	-10%
Cn1ccc(/C=N/N=C2/NC(=O)CS2)n1	.	?	9%	0	3%	-3%
Nc1cccc(NP(=O)(c2ccccc2)c2ccccc2)c1	.	11%	55%	-1	-1%	5%
CCN(CC)Cc1c(O)c(Cl)cc2c(C)cc(=O)oc12	?	20%	-12%	2	16µM*	?
SMILES	ALDH1A1 inh	Sfp PPTase inh	NPSR antag	Coupling enz	GoLoco inh red	JMJD2E inh
CCOc1ccccc1NC(=O)C1CCCN(S(=O)(=O)c2ccc3c(c2)C(C)(C)C(=O)N3C)C1 (stereo not drawn)	.	10%	.	-1	.	.
CC1=CC(=C2C=CC(=O)C=C2)C=C(C)N1C	0%	9%	-19%	1	-25%	?
Cc1ccc(OCCOCCN2CCN(C)CC2)c(C(C)(C)C)c1	.	50µM*	.	-2	.	.
CC(O)/C=C/c1cccc[n+]1C (stereo not drawn)	25µM*	-21%	11%[46.1 µM]	-5	7.9µM*	7.9µM*
CCc1nnc(NC2=NCCC2)s1	-34%	56µM*	-2%[46.1 µM]	0	-7%	?
COc1ccccc1N1CCN(C[C@@H](C(=O)NC(C)(C)C)c2ccccc2)CC1	25µM*	-8%	.	4	-1%	?
Cc1n[nH]c(=S)n1/N=C/c1ccc(-c2ccccc2[N+](=O)[O-])o1	14µM*	8.9µM*	-11%[46.1 µM]	-4	1%	-24%
COC(=O)CSc1cc(C(=O)c2nccn2C)c2ccccc2n1	5%	5%	-13%[46.1 µM]	-1	-6%	-7%
CCCCn1nnc(NC(=S)NC(=O)c2ccc(-c3cccc(Cl)c3Cl)o2)n1	3.5µM*	?	-1%[46.1 µM]	5	.	2%
CCOC(=O)c1nc2ccccc2c(=O)[nH]1	-7%	-12%	-19%	-1	4%	10%
CC(C)n1cc(CN2CCC(n3nccc3NC(=O)C3CCCC3)CC2)cn1	.	13%	.	.	.	.
CCn1c(SCC(=O)N/N=C/c2ccccc2OCC(=O)O)nnc1-c1ccc(C)cc1	.	16%	57%	5	4%	-12%
Cc1ccc(NC(=O)Cn2c(=O)cnc3ccccc32)cc1S(=O)(=O)N(C)C	14µM*	2%	6%	2	-4%	?
O=C(COC(=O)C(O)c1ccccc1)NC12CC3CC(CC(C3)C1)C2 (stereo not drawn)	32µM*	10%	-5%[46.1 µM]	2	-1%	5%
Cc1ccc(SCCc2cc[n+](CC(=O)c3ccccc3)cc2)cc1	-5%	-1%	-8%	-11	13%	-10%
CCN(CC)C(=O)CSc1nc2c(sc(=S)n2-c2ccccc2)c(=O)n1-c1ccc(OC)c(OC)c1	.	7%	.	-6	.	.
O=C(Cn1nc(-c2ccco2)ccc1=O)Nc1ccc(Br)cc1	.	50µM*	.	1	.	.
Cc1cc(C)n(C(C)CNS(=O)(=O)c2ccc(Cl)cc2)n1 (stereo not drawn)	.	-8%	.	3	.	.
CC1(C)OCC(CSC2=C(SCC3COC(C)(C)O3)C(=O)c3ncccc3C2=O)O1 (stereo not drawn)	2.5µM*	1.3µM*	.	-87*	-34%	1µM*
COc1ccc(-n2c(Cc3cccn3C)nnc2SCC(=O)Nc2ccc(F)cc2F)cc1	10µM*	-5%	-7%	3	4%	-11%
Cc1cc(/C=C/C(=O)O)c(C)n1-c1ccc(Cl)cc1	-8%	6%	-21%	8	6%	-19%
